Consider 3 molecules from PubChem BioAssay.

Assay [1] is described as follows: optical density shifts of acrAB sulA E. coli – strain DRC41, OD650, 48 h, E. coli filamentation inducer project, primary screen (AID 1152).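 Also: E. coli MC1000 strain DRC41 lacking acrAB efflux pump and sulA.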 The following applies: higher = more signal, called active from +8 up or from −8 down.
The nature of assay [2]: probe aLefty1 binding on compound microarray – biochemical, small-molecule microarray, 635/667 nm fluorescence, primary screen (AID 1153).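 Also: score merges spot fluorescence with signal-to-noise ratio from the scanned slide images.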 The following applies: higher = more signal.
The nature of assay [3]: plasmodial surface anion channel blockers, osmotic lysis – cell-based, P. falciparum Indochina, OD700, 1 h, primary screen (AID 1154). The following applies: P. falciparum Indochina infected RBC osmotic lysis, higher = more signal, called active from +8 up or from −8 down.
A short description of assay [4]: plasmodial surface anion channel blockers, osmotic lysis – cell-based, P. falciparum Indochina, OD700, 2 h, primary screen (AID 1155).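 Also: lysis reports solute entry through the parasite surface anion channel PSAC.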 Conditions: P. falciparum Indochina infected erythrocytes, higher = more signal, called active from +8 up or from −8 down.
Assay [5] in a line: changes in parasitized red cell lysis, either direction – P. falciparum Indochina, OD700, 3 h, PSAC antagonist project, primary screen (AID 1156). Conditions: P. falciparum-infected erythrocytes, osmotic lysis, higher = more signal, called active from +8 up or from −8 down.
Assay [6] in a line: plasmodial surface anion channel blockers, osmotic lysis – cell-based, P. falciparum Indochina, OD700, 18 h, primary screen (AID 1157). Conditions: P. falciparum Indochina infected erythrocytes, osmotic lysis OD700, 18 h; higher = more signal, called active from +8 up or from −8 down.
Assay [7] in a line: S6 kinase pathway phospho-S6 level changes – cell-based, A549, cytoblot, luminescence, serum-stimulated, primary screen (AID 1158).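 Also: serum-stimulated A549 lung adenocarcinoma cells; signal is phosphorylated S6 detected by cytoblot immunostaining with HRP secondary.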 The following applies: 5 h, higher = more signal.
For assay [8], the target named is NADPH oxidase 2 (Homo sapiens) (UniProt P04839). The assay can be described thus: compounds shifting NOX2 Amplex Red fluorescence – cell-based, HEK293-NOX2, PMA-stimulated, NOX inhibitor project, primary screen (AID 1159). Also: test concentration not given here. The following applies: 45 min, higher = more signal, called active from +8 up or from −8 down.
NADPH oxidase 2 (Homo sapiens), sequence (P04839 whole entry, looked up): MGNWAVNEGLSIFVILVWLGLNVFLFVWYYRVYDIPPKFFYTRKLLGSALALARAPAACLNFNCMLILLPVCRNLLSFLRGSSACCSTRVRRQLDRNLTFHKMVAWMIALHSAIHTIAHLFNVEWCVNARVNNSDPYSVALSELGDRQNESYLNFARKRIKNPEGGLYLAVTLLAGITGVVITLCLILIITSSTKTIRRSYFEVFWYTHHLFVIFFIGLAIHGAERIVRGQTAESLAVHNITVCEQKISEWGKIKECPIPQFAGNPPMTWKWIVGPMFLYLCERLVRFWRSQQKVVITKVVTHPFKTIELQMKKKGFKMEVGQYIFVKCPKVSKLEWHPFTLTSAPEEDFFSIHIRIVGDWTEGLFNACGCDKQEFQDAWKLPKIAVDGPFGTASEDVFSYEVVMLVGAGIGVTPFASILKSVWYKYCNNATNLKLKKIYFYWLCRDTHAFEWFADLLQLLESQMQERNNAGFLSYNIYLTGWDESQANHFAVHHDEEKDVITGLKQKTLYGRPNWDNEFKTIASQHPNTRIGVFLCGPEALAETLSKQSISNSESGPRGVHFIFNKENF
Assay [9] has as its target NADPH oxidase 4 (Homo sapiens) (UniProt Q9NPH5). The assay can be described thus: compounds shifting NOX4 Amplex Red fluorescence – cell-based, HEK293-NOX4, tetracycline-induced, NOX inhibitor project, primary screen (AID 1160). Conditions: HEK293-NOX4, Amplex Red H2O2 fluorescence, 45 min; higher = more signal, called active from +8 up or from −8 down.
For assay [10], the target named is NADPH oxidase 5 (Homo sapiens) (UniProt Q96PH1). The assay can be described thus: compounds shifting NOX5 Amplex Red fluorescence – cell-based, HEK293-NOX5, NOX inhibitor project, primary screen (AID 1161). Conditions: HEK293-NOX5, ionomycin, 45 min, higher = more signal.
NADPH oxidase 5 (Homo sapiens), sequence (Q96PH1 whole entry, looked up): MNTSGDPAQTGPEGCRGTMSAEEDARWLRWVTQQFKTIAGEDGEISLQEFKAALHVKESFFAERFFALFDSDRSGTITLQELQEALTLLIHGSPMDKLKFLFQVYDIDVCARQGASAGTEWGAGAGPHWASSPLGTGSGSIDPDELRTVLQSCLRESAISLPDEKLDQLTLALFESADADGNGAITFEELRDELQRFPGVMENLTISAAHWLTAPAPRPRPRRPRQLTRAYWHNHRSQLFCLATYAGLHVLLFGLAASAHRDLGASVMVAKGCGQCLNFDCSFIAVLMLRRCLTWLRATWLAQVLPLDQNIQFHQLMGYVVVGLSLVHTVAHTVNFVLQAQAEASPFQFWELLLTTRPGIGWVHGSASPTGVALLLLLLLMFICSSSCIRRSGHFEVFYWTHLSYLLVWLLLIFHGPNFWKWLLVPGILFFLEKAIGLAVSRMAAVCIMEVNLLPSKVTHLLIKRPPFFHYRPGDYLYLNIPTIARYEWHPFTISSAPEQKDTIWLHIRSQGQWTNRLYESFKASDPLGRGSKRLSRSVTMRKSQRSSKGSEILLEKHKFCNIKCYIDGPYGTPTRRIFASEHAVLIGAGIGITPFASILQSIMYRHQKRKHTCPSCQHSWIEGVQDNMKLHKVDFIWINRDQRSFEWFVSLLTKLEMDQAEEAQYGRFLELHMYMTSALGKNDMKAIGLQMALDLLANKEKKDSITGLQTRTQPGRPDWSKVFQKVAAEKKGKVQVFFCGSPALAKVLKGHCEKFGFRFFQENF
Assay [11] is described as follows: compound effects on lung adenocarcinoma cell viability – A549, calcein-AM fluorescence, 48 h, basal, profiling panel (AID 1162). Also: test concentration not given here. Conditions: higher = more signal.
A short description of assay [12]: compound effects on differentiated 3T3-L1 adipocyte viability – cell-based, 3T3-L1 adipocytes, calcein-AM fluorescence, 48 h, basal, profiling panel (AID 1163). Also: test concentration not given here. Conditions: 3T3-L1 adipocytes viability, higher = more signal.
A short description of assay [13]: compound effects on hepatocellular carcinoma cell viability – HepG2, calcein-AM fluorescence, 48 h, basal, profiling panel (AID 1164). Also: test concentration not given here. The following applies: higher = more signal.
Assay [14] can be described thus: compound effects on multiple myeloma cell viability – MM1S, calcein-AM fluorescence, 48 h, basal, profiling panel (AID 1165).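 Also: viability of MM1S multiple myeloma cells under basal unstimulated conditions; test concentration not given here.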 The following applies: higher = more signal.
The nature of assay [15]: calcein-AM signal in unstimulated myeloma cells – cell-based, calcein-AM fluorescence, 48 h, PK04 Diversity Set, profiling panel (AID 1166).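 Also: cells grown under basal conditions without added stimulus; test concentration not given here.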 The following applies: RPMI8226 myeloma viability, higher = more signal.
The nature of assay [16]: JC-1 mitochondrial signal, unstimulated HepG2 cells – cell-based, JC-1 fluorescence, 24 h, 100 nL compound, profiling panel (AID 1167). Also: test concentration not given here. Conditions: HepG2 mitochondrial potential, higher = more signal.
Assay [17] is described as follows: JC-1 mitochondrial signal, unstimulated adipocytes – cell-based, JC-1 fluorescence, 3T3-L1 adipocytes, 24 h, 100 nL compound, profiling panel (AID 1168). Also: test concentration not given here. Conditions: JC-1 mitochondrial fluorescence, higher = more signal, called active from +8 up or from −8 down.
Assay [18] in a line: JC-1 mitochondrial signal, unstimulated myeloma cells – cell-based, JC-1 fluorescence, RPMI8226, 24 h, 100 nL compound, profiling panel (AID 1169). Also: test concentration not given here. Conditions: JC-1 mitochondrial potential fluorescence, higher = more signal.
Assay [19] can be described thus: JC-1 mitochondrial signal, unstimulated MM1S myeloma – cell-based, JC-1 fluorescence, 24 h, 100 nL compound, profiling panel (AID 1170). Also: test concentration not given here. The following applies: MM1S mitochondrial potential, higher = more signal.
Assay [20] can be described thus: resazurin metabolic signal in A549 cells – cell-based, resazurin fluorescence, 24 h, PK04 Diversity Set, profiling panel (AID 1171). Also: test concentration not given here. The following applies: A549 viability, higher = more signal, called active from +8 up or from −8 down.

Several values for one entry are separate records, joined by “and”; a condition that tells them apart may be missing. Equal values may be shown once. A structure can be active in one record and inactive in another. Activity calls are given as the source filed them.

NADPH oxidase 4 (Homo sapiens), sequence (Q9NPH5 whole entry, looked up): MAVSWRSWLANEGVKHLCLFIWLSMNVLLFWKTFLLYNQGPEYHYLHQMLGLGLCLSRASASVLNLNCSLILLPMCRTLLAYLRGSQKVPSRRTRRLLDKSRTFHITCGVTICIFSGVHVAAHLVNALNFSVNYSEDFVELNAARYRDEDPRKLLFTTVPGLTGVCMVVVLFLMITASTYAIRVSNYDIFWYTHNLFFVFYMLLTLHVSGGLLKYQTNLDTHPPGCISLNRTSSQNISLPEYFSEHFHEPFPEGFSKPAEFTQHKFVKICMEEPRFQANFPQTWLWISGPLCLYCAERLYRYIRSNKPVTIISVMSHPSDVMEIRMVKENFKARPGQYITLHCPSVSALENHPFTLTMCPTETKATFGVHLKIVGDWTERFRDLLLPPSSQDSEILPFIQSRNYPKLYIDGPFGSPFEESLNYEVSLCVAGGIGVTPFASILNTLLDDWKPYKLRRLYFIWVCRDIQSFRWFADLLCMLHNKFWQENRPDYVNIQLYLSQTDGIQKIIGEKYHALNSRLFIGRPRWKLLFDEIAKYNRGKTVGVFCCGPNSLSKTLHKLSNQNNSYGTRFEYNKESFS

`CCOC(=O)c1ccc(NC(=O)O[C@H]2[C@H](OC(=O)Nc3ccccc3)[C@@H](OC(=O)Nc3ccccc3)[C@@H](OC)O[C@@H]2CO)cc1`: the z-score in [1] is -1.16 (inactive) and -0.655 (inactive); in assay [3] it was 5.55 (inactive) and 14.7 (active); in [4] it was 1.05 (inactive) and 2.32 (inactive); in assay [5], 0.199 (inactive) and 1.28 (inactive); in assay [6] it was 0.764 (inactive) and 0.888 (inactive); in [7], 0.139 and 0.0102. In addition, the z-score in assay [8] is 0.0131 (inactive) and -4.33 (inactive); in [9], -0.578 (inactive) and -1.01 (inactive); in assay [10], -0.851 and -1.69; in [11] it was -1 and -2.09; in assay [12] it was 1.79 and 1.14; in [13], -1.92 and -2.54. Besides, the z-score in assay [14] was -1.83 and -2.21; in assay [15] it was -1.56 and -2.49; in [16], -1.05 and -0.323; in assay [17], 2.13 (inactive) and 0.661 (inactive); in [18], -0.464 and -0.37; in [19] it was -0.447 and -0.575. Besides, the z-score in assay [20] was -3.35 (inactive) and -3.84 (inactive). Besides, in assay [2], the composite z-score is 0.507 and 0.394.
Consider `CC(C)N1CC=CC23O[C@@H]4C=CCCOC(=O)C4[C@H]2C(=O)N(C(C)CO)[C@@H]3C1=O` (stereo not given in full), for which the z-score in [1] was 2.39 (inactive) and 2.01 (inactive); in [3], 0.339 (inactive) and 1.47 (inactive); in assay [4], -0.917 (inactive) and -0.564 (inactive); in assay [5] it was -0.0544 (inactive) and 0.331 (inactive); in [6], -1.54 (inactive) and -0.97 (inactive); in assay [7] it was 0.22 and -0.109. The z-score was 1.94 (inactive) and 1.59 (inactive) in assay [8]; 0.808 (inactive) and 0.594 (inactive) in [9]; 2.17 and 1.76 in assay [10]; -0.507 and 0.287 in assay [11]; 1.61 and 1.45 in [12]; -0.658 and -0.153 in assay [13]. In addition, the z-score is 1.24 and 0.914 in [14]; 0.264 and 0.678 in assay [15]; 0.534 and 0.979 in assay [16]; 1.21 (inactive) and 1.41 (inactive) in assay [17]; 0.0803 and 0.664 in assay [18]; 1.69 and 1.02 in assay [19]. The z-score in assay [20] was 0.0618 (inactive) and 0.502 (inactive). Besides, the composite z-score in [2] was 0.0004 and -0.147.
As for `CCOC(=O)CCN1C(=O)[C@H]2[C@H]3[C@H](O)[C@H](O)CC(=NNC(=O)OCC)[C@@H]3CC[C@H]2C1=O`, the z-score was 0.542 (inactive) in assay [1]; -0.48 (inactive) in [3]; 0.189 (inactive) in [4]; -0.602 (inactive) in assay [5]; -0.0634 (inactive) in assay [6]; -0.494 in assay [7]. The z-score in assay [8] is -0.489 (inactive); in [9] it was 0.916 (inactive); in assay [10], 0.754; in assay [11], 0.241; in [12] it was -0.0796; in assay [13], 0.076. In addition, the z-score is -0.847 in [14]; -0.314 in assay [15]; -0.566 in assay [16]; -0.541 (inactive) in assay [17]; 0.209 in [18]; -0.479 in [19]. Further, the z-score in assay [20] is -0.453 (inactive). The composite z-score in [2] is -0.193.
